Data from the supplement of paper PMC9694430.

Tested on: LOC_OS01G10900-cb004
Test: thermal shift delta Tm vs DMSO control; higher = stronger stabilization (binding)
Details: 12.5 µM; protein concentration 2 µM
Method in brief: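 Rice kinase domain constructs were expressed in E. coli, purified, and tested by differential scanning fluorimetry with compound added in DMSO. Each well of a 96-well plate held 19.5 μl of 2 μM kinase in 100 mM potassium phosphate pH 7.5, 150 mM NaCl, 10% glycerol and 5 × SYPRO Orange, and fluorescence was read from 25°C to 95°C at 0.05°C/s. The melting temperature shift is the mean of triplicates, taken against protein with DMSO alone after Boltzmann fitting.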

Row | SMILES | thermal shift delta Tm
1 | CCOc1cc2ncc(C#N)c(Nc3ccc(OCc4ccccn4)c(Cl)c3)c2cc1NC(=O)/C=C/CN(C)C [Neratinib (HKI-272)] | 1 °C
2 | COc1cc2nccc(Oc3ccc(NC(=O)Nc4cc(C)on4)c(Cl)c3)c2cc1OC [Tivozanib (AV-951)] | 1.76 °C
3 | O=C1NC(=O)C(c2ccccc2[N+](=O)[O-])=C1Nc1ccc(O)c(Cl)c1 | 0.16 °C
4 | Cc1c(C(=O)N2CCOc3ccc(-c4ccc(N)nc4)cc3C2)ccc(S(C)(=O)=O)c1F | 0.01 °C
5 | Cn1nccc1Nc1nccc(-c2ccn([C@H](CO)c3ccc(Cl)c(F)c3)c(=O)c2)n1 | 0.24 °C
6 | COc1cc2c(N3CCN(C(=O)Nc4ccc(OC(C)C)cc4)CC3)ncnc2cc1OCCCN1CCCCC1 [Tandutinib (MLN518)] | 0.43 °C
7 | C[C@@H]1COCCN1c1cc(=O)n2c(n1)N(Cc1cncc(Cl)c1)[C@H](C(F)(F)F)CC2 | 0.48 °C
8 | COc1ccc(F)c(F)c1C(=O)c1cnc(NC2CCN(S(C)(=O)=O)CC2)nc1N | 0.34 °C
9 | O=C(NCc1ccccc1)c1csc(Nc2ccncn2)n1 [Thiazovivin] | 2.94 °C
10 | CCN(CC)CCCCNc1ncc2cc(-c3cc(OC)cc(OC)c3)c(NC(=O)NC(C)(C)C)nc2n1 | 0.9 °C
11 | O=c1cc(N2CCOCC2)oc2c(-c3ccc4c(c3)OCCO4)csc12 | 3.38 °C
12 | Nc1ccc(C(=O)Nc2cccc(-c3nc(N4CCOCC4)c4oc5ncccc5c4n3)c2)cn1 | 1.27 °C
13 | O=C(NC[C@H](O)CO)c1ccncc1Nc1ccc(I)cc1F | 1.79 °C
14 | CCOc1cc2ncc(C#N)c(Nc3ccc(F)c(Cl)c3)c2cc1NC(=O)/C=C/CN(C)C [Pelitinib (EKB-569)] | 1.14 °C
15 | COc1cc2ncnc(Nc3ccc(Cl)cc3F)c2cc1OC | 0.27 °C
16 | Cc1cc(Nc2ncnc3ccc(NC4=NC(C)(C)CO4)cc23)ccc1Oc1ccn2ncnc2c1 [Irbinitinib (ARRY-380, ONT-380)] | 0.3 °C
17 | CC1(C)CNc2cc(NC(=O)c3cccnc3NCc3ccncc3)ccc21 [Motesanib Diphosphate (AMG-706)] | 0.63 °C
18 | COC(=O)Nc1ccc(-c2nc(N3CCOCC3)c3cnn(C4CCN(C(=O)OC)CC4)c3n2)cc1 | 1.9 °C
19 | COc1cc(C(=O)N2CCC(N3CCN(C)CC3)CC2)ccc1Nc1ncc2c(n1)N(C)c1ccccc1C(=O)N2C | 2.12 °C

Row | SMILES | thermal shift delta Tm
20 | C=C(C)[C@@H]1CC[C@]2(C)CC[C@]3(C)[C@H](CC[C@@H]4[C@@]5(C)CC[C@H](O)C(C)(C)[C@@H]5CC[C@]43C)[C@@H]12 [Lupeol] | 0.32 °C
21 | Oc1cccc(-c2nc(N3CCOCC3)c3oc4ncccc4c3n2)c1 | 0.03 °C
22 | CCn1c(N)c(C(=O)NC)c(=O)c2ccc(C#CC(C)(O)COC)nc21 (configuration not stated) | -0.01 °C
23 | CCOc1cc(C(=O)N2CCC(N3CCN(C)CC3)CC2)ccc1Nc1ncc2c(n1)N(C1CCCC1)c1ccccc1C(=O)N2C | 0.01 °C
24 | Cc1ccc(NC(=O)c2cccc(C(C)(C)C#N)c2)cc1Nc1ccc2ncn(C)c(=O)c2c1 | 0.69 °C
25 | Nc1ccc(-c2ccc3ncc4ccc(=O)n(-c5cccc(C(F)(F)F)c5)c4c3c2)cn1 [Torin 2] | -0.05 °C
26 | CCN(CC)CCCC(C)Nc1ccnc2cc(Cl)ccc12 (configuration not stated) [Chloroquine Phosphate] | 0.14 °C
27 | C[C@@H](N)[C@H]1CC[C@H](C(=O)Nc2ccncc2)CC1 | 0.1 °C
28 | COc1cc(N2CCC(N(C)C)CC2)ccc1Nc1ncc(Cl)c(Nc2ccccc2P(C)(C)=O)n1 | 0.79 °C
29 | CCCS(=O)(=O)Nc1ccc(F)c(C(=O)c2c[nH]c3ncc(-c4ccc(Cl)cc4)cc23)c1F [Vemurafenib (PLX4032, RG7204)] | 6.74 °C
30 | CO[C@H]1C[C@@H]2CC[C@@H](C)[C@@](O)(O2)C(=O)C(=O)N2CCCC[C@H]2C(=O)O[C@H]([C@H](C)C[C@@H]2CC[C@@H](OCCO)[C@H](OC)C2)CC(=O)[C@H](C)/C=C(\C)[C@@H](O)[C@@H](OC)C(=O)[C@H](C)C[C@H](C)/C=C/C=C/C=C/1C [Everolimus (RAD001)] | 0.03 °C
31 | COc1ccc(S(=O)(=O)N(CCO)c2ccccc2CN(C)C/C=C/c2ccc(Cl)cc2)cc1 [KN-93 Phosphate] | 0.7 °C
32 | CN(C[C@@H]1COCCO1)S(=O)(=O)Nc1ccc2ccc3ncc(-c4cnn(C)c4)cc3c(=O)c2c1 | 1.59 °C
33 | COc1ccc(CCNCc2ccc(OCc3ccc(Cl)nc3)c(OC)c2)cc1OC | 0.52 °C
34 | Clc1ccc(C2(c3ccc(-c4cn[nH]c4)cc3)CCNCC2)cc1 | 0.17 °C
35 | CN(C)Cc1cccc(N/C(=C2\C(=O)Nc3cc(C(N)=O)ccc32)c2ccccc2)c1 | 1.98 °C
36 | CC[C@H](CO)Nc1nc(NCc2ccccc2)c2ncn(C(C)C)c2n1 [Roscovitine (Seliciclib,CYC202)] | 0.05 °C
37 | Cc1cc(Nc2cc(N3CCN(C)CC3)nc(/C=C/c3ccccc3)n2)n[nH]1 | 1.93 °C
